Each structure is given as a SMILES string. Calls of active or inactive are those of the source. A call without a number means that no potency is given here. Calls come from the whole dose curve; as a rule, active = well fitted inhibition curve with a large enough effect; inconclusive = small, poorly fitted or top-dose-only effect; inactive = flat fitted curve, though single readings scatter.

This assay deals with Nanoluciferase (engineered Oplophorus gracilirostris luciferase). Put plainly: Primary Nanoluciferase (NLuc) qHTS assay for identification of artifact compounds. (AID 1845222). As to conditions: NLuc-conditioned medium, Nano-Glo luminescence, 5 min; series mostly up to 54.1 µM. An excerpt: PI: Alexander Tropsha Ph.D.
UNC Eshelman School of Pharmacy
University of North Carolina, Chapel Hill, North Carolina
Hits from high-throughput screening (HTS) of chemical libraries are often false positives due to their interference with the assay detection technology. In response to this problem, we generated the largest publicly available library of chemical liabilities and developed a free webtool to predict HTS artifacts, both of which are described herein. More specifically, we generated, curated, and integrated HTS datasets for thiol reactivity, redox activity, and luciferase (firefly and nano) activity. Using these curated datasets, we developed and validated several Quantitative Structure-Interference Relationship (QSIR) models to predict nuisance behavior. […] These models were employed for virtual profiling of the National Center for Advancing Translational Science's (NCATS) in-house library, and 256 compounds for each assay were selected for the experimental validation of nuisance behavior. The BA for these external predictions ranged from 58 to 78% for compounds within the applicability domains of the models. […] The models developed in this study, along with aggregation models previously developed by our group (SCAM Detective) were implemented in "Liability Predictor," an online tool which may be used as part of chemical library design or for triaging HTS hits. Both the models and the curated datasets are publicly available at https://liability.mml.unc.edu/.
SEQUENCE No. (e.g., 1, 2, 3, etc.); […] (e.g., Cells, Incubation, Reagent, etc.); VALUE; DESCRIPTION.
1; Reagent; 2 uL; Nanoluciferase media.
2; Compounds and control; 16 nL; Kalypsis pin tool (Wako USA) equipped with a 1536-well pin head.
4; Reagent; 2 uL; Luciferase enzyme.
6; Detection; Luminescence, ViewLux microplate reader.
NOTES (numbers refer to Sequence numbers above)
1. Medium was collected from the culture flasks of NLuc-expressing S16 cells (80% confluent) prior to cell plating, filtered through a 0.22um filter, and frozen at -20C prior to use. Media was diluted (1:55) and 2 uL was dispensed into all wells of a 1536-well assay plate (solid-bottom white plate; Greiner Bio One, Monroe, NC).
2. A Wako Pin-tool (Wako Automation, Richmond, VA) was used to transfer 16 nL of compounds (consisting of 7-plates in qHTS format, final concentration range 18.3 nM to 114 uM) or control Cilnidipine (final concentration range 623 nM to 80 uM).
3. 15 min. incubation at room temperature protected from light.
4. 2 uL of NLuc substrate (1:100 in Nano-Glo luciferase buffer; Nano-Glo luminescence assay, Promega, Madison, WI) was dispensed for a final assay volume of 4 uL.
5. Plates were centrifuged (121xg, 15 seconds) and incubated for 5 minutes.
6. Samples were read for luminescence on a ViewLux CCD imager (PerkinElmer). Data were normalized to no-enzyme (0% activity) and no-inhibitor (DMSO; 100%) controls and the resulting percent inhibition data were fitted to a 4-parameter Hill equation using NCATS in-house software.
Regarding `CNC(C)C(=O)NC(C(=O)N1CCCC1C(=O)Nc1snnc1-c1ccccc1)C1CCCCC1` (stereo not given), the Potency entry was “inactive”. Turning to `CCCCCCCCC(=O)N[C@H](CN1CCCC1)[C@H](O)c1ccc2c(c1)OCCO2`, the Potency entry was “inactive”. Regarding `N#Cc1ccc(-c2ccc(S(=O)(=O)Nc3cccc(N)n3)cc2)cc1`, the Potency result is “inactive”. For `C=CCC1=C[C@]2(OC)[C@H](C)[C@@H](c3ccc4c(c3)OCO4)O[C@]2(OC)CC1=O`, the Potency entry was “inactive”.

On to `Cc1ccc(-c2ncccn2)c(C(=O)N2C[C@H](COc3ccc(F)cn3)CC[C@H]2C)c1`, for which the Potency result was “inactive”.

As to `CC(=O)CC(=O)Nc1ccc(Cl)c(C(F)(F)F)c1`, the Potency entry was “inactive”.

Regarding `COc1ccc(OC)c(-c2ccc(NC(=O)c3ccncc3F)cc2)c1`, the Potency result was “inactive”. On the same count and under the same terms, next, `Cc1cccc(-c2[nH]ncc2-c2ccnc3ccccc23)n1`: “inactive”; `COCCCNC(=O)c1ccc(Cn2c(=O)c3ccccc3n(Cc3ccc(C(C)C)cc3)c2=O)cc1`: “inactive”; `CC(C)C[C@H](C(=O)O)c1cc(-c2ccc(C(F)(F)F)cc2)cc(-c2ccc(C(F)(F)F)cc2)c1`: “inactive”. Still for that read-out and setting: next, `N#Cc1cc(CN2CCC(Nc3ncnc4sc(Cl)cc34)CC2)ccc1F`: “inactive”.

On to `CC(=O)NCc1cccc(OC[C@@H](O)CNCCc2ccc(NS(=O)(=O)c3ccccc3)cc2)c1`, for which the Potency entry is “inactive”. Consider `CCn1c(N)c(C(=O)NC)c(=O)c2ccc(C#CC(C)(O)COC)nc21` (stereo not given), for which the Potency result was “inactive”. As for `CC1(C(=O)Nc2ccc(F)nc2)CCCN1c1nc(Nc2cc(C3CC3)[nH]n2)c2cccn2n1` (stereo not given), the Potency entry is “inactive”.

Regarding `C=C1CCC2C(C)(C)CCCC2(C)C1CC/C(C)=C\CO` (stereo not given), the Potency entry was “inactive”. For `CN(C)[C@@H]1CCc2[nH]c3ccc(NC(=O)c4ccc(F)cc4)cc3c2C1`, the Potency entry is “inactive”. With `O=C(COc1ccc(C(=O)c2ccccc2)cc1)NC1CCN(Cc2ccccc2)CC1`, the Potency entry is “inactive”. Take `COC(=O)c1ccc2c(c1)[nH]c1ncnc(NCCCN3CCCCC3)c12`: the Potency entry is “inactive”. On the same count and under the same terms, next, `CCCCCCCOc1cc2c(cc1/C(C)=C/c1ccc(C(=O)O)cc1)C(C)(C)CCS2(=O)=O`: “inactive”. Regarding `C/C(=C\CCC(C)C1=CCC2(C)OC3=C(CC12)C(=O)C(O)CC3)CO` (stereo not given), the Potency entry is “inactive”.

On to `CN(C)C(=O)NC1(c2ccccc2)CCN(CCC[C@]2(c3ccc(Cl)c(Cl)c3)CCCN(C(=O)c3ccccc3)C2)CC1`, for which the Potency result was “inactive”. As to `OC1(CN2CCC(COc3noc4cccc(O[C@@H]5CCOC5)c34)CC2)CCOCC1`, the Potency entry was “inactive”. Consider `COC(=O)/C=C/C=C/C(=O)OC1C=C2COC(=O)C2(O)C2(C)CCCC(C)(C)C12` (stereo not given), for which the Potency entry was “inactive”. In the case of `CC(C)(O)C1Cc2c(ccc(C(=O)CCc3ccccc3)c2O)O1` (stereo not given), the Potency entry is “inactive”. Consider `O=C(NC1(c2ccccc2)CC1)c1c(CN2CCC(N3CCCCC3)CC2)c(-c2cccc(C(F)(F)F)c2)nc2cc(Br)ccc12`, for which the Potency result was “inactive”. The same measure, in the same setting: under `O=C(Nc1cc(C(F)(F)F)cc(C(F)(F)F)c1)c1cnc(Cl)nc1C(F)(F)F` stands “inactive”; under `Cc1[nH]c2ccc(F)cc2c1-c1nc2c3cccnc3c3ncccc3c2[nH]1`, “inactive”; under `O=C(N[C@H]1CCN(C(=O)c2cc(C(F)(F)F)cc(C(F)(F)F)c2)[C@H](Cc2ccc(Cl)cc2)C1)c1ccnc2ccccc12`, “inactive”.

Regarding `CC(C)C[C@@H](C(=O)N[C@@H](Cc1ccc(OCc2ccccc2)cc1)C(=O)NC(C)(C)C)N(C)Cc1ccc(C(C)(C)C)cc1`, the Potency entry was “inactive”. For `CC(C)(C[C@@](O)(Cc1cc2ccncc2[nH]1)C(F)(F)F)c1cc(F)ccc1O`, the Potency result was “inactive”.

As to `C[C@H]1CC[C@@]2(OC1)O[C@H]1CC3[C@@H]4CC[C@@H]5C[C@@H](O[C@@H]6O[C@H](CO)[C@@H](O[C@@H]7O[C@@H](C)[C@H](O)[C@@H](O)[C@H]7O)[C@H](O)[C@H]6O[C@@H]6O[C@H](CO)[C@@H](O)[C@H](O)[C@H]6O)CC[C@]5(C)C4CC[C@]3(C)[C@H]1[C@@H]2C` (stereo not given in full), the activity, negative = inhibition is 2.19% [at 11.6 µM] (inactive). Consider `C1=Cc2ccccc2C(=C2CCN(CCCCc3nn[nH]n3)CC2)c2ccccc21`, for which the Potency entry is “inactive”.

On to `C/C=C(\C)C(=O)OC1C=C(C)CC(OC(=O)c2ccc(O)cc2)C2C1(C)CCC2(O)C(C)C` (stereo not given), for which the Potency entry was “inactive”. Regarding `COc1ccc(Cl)c(Nc2ncnc3cc(OCC4CCN(C)CC4)c(OC)cc23)c1`, the Potency entry was “inactive”.

Turning to `CC[C@@H](C)Nc1cc(C(=O)NC2CC3CC[C@@H](C2)N3c2ccc(C(=O)C3CC3)cn2)c(C)cc1C(N)=O` (stereo not given in full), the Potency entry was “inactive”.

For `c1ccc(-c2cnn3cc(-c4ccc(OCCN5CCOCC5)cc4)cnc23)cc1`, the Potency entry is “inactive”. As for `COC1CC(O[C@H]2CC[C@]3(C)C4CC[C@]5(C)C(C6=CC(=O)OC6)=CCC56OC46CC[C@@H]3C2)OC(C)C1O[C@@H]1O[C@H](CO[C@@H]2O[C@H](CO)[C@@H](O)[C@H](O)[C@H]2O)[C@@H](O)[C@H](O)[C@H]1O` (stereo not given in full), the activity, negative = inhibition is 0% [at 11.6 µM] (inactive). For `C=C1CCC[C@]2(C)CC/C(=C(/CO)C(=O)OC)C[C@@H]12`, the Potency result is “inactive”. For `CCNC(=O)Nc1ccc(-c2nc3c(c(N4CCOCC4C)n2)CCN(C2COC2)C3)cc1` (stereo not given), the Potency result was “inactive”. As for `O=c1cc(N2CCN(c3cccc(C(F)(F)F)c3)CC2)[nH]c(=O)n1C1CCCCC1`, the Potency entry was “inactive”.

The record behind these values is PubChem BioAssay (NCATS).
